Records with an inconclusive call do not appear. Entries that show only a call come without a potency. Values without a mark were called inactive. Calls of active or inactive are those of the source. Calls come from the whole dose curve; as a rule, active = well fitted inhibition curve with a large enough effect; inconclusive = small, poorly fitted or top-dose-only effect; inactive = no such curve, though single readings can be large or run the other way. Where a SMILES comes first, the peptide text is derived from it. [ ]: non-standard residue; d: D form. The star is where a group is joined. ξ: configuration not given here. AFC = O=c1cc(C(F)(F)F)c2ccc(N*)cc2o1; ξPhe(βξ-Me) = CC(c1ccccc1)C(N)C(=O)O; GABA = NCCCC(=O)O
Key:
[1] = tested on: Zika virus NS2B-NS3 protease (unlinked complex); experiment: Primary screen GU Rhodamine qHTS for Zika virus inhibitors: Unlinked NS2B-NS3 protease assay (AID 1347159); settings: Recombinant ZIKV NS2B-NS3 protease, Rhodamine110 substrate fluorescence; series mostly up to 107 µM; note: nearly all actives have a fitted effect of over 60% in size
Summary of the method: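 A qHTS format was used, with compound concentrations ranging up to 114 microM. Each compound was preincubated with 25 nM NS2B-NS3 protease, and the substrate was then added at 1.5 microM. Curves were fitted with a 4-parameter Hill model.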

[2] = tested on: Zika virus NS2B-NS3 protease (linked construct); experiment: Primary screen NINDS Rhodamine qHTS for Zika virus inhibitors (AID 1347160); settings: purified NS2B-NS3 protease, Rhodamine110 substrate fluorescence; series mostly up to 57.1 µM; note: nearly all actives have a fitted effect of over 55% in size
Summary of the method: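 Kinetic fluorescence (Ex 480 nm, Em 540 nm) over 15 min with 1.5 microM Rhodamine110 peptide and 25 nM linked protease.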

SMILES	Potency [1]	Potency [2]	activity change, negative = inhibition [1]	activity change, negative = inhibition [2]
CC1=C(C(=O)O[C@@H]2O[C@H](COC3OCC(O)C(O)C3O)[C@@H](O)[C@H](O)[C@H]2O)C(C)(C)CCC1 (some centres not stated)	inactive	inactive		
CC1(C)CC[C@]2(C(=O)O[C@@H]3O[C@H](CO)[C@@H](O)[C@H](O)[C@H]3O)CC[C@]3(C)C(=CCC4[C@@]5(C)CC[C@H](O[C@@H]6O[C@H](C(=O)O)[C@@H](O)[C@H](O)[C@H]6O)[C@@](C)(CO)C5CC[C@]43C)C2C1 (some centres not stated)	inactive	inactive		
CC1NC(=O)CCCNC(=O)C(Cc2c[nH]c3ccccc23)NC(=O)C(C)NC(=O)C(C(C)C)NC(=O)C(C(C)c2ccccc2)NC(=O)C(C(C)C)NC1=O (stereo not drawn) (cyclo([GABA]AV[ξPhe(βξ-Me)]VAW); configuration not given here)	inactive	inactive		
CC1(C)CC[C@]2(C(=O)O)CC[C@]3(C)C(=CCC4[C@@]5(C)CC[C@H](O[C@@H]6O[C@H](C(=O)O)[C@@H](O[C@@H]7OC[C@@H](O)[C@H](O)[C@H]7O)[C@H](O)[C@H]6O)C(C)(C)C5CC[C@]43C)C2C1O (some centres not stated)	inactive	inactive		
C[C@H](C/C=C/C(C)(C)O)[C@H]1CC[C@@]2(C)[C@@H]3[C@@H](O[C@@H]4O[C@H](CO)[C@@H](O)[C@H](O)[C@H]4O)C=C4C(CC[C@H](O)C4(C)C)[C@]3(C=O)CC[C@]12C (some centres not stated)	inactive	inactive		
COc1c2c(c(C)c3c1C(=O)OC3)O[C@@]1(C)CCC3(C(C)(C)O)OC(=O)CC[C@]3(C)[C@H]1C2 (some centres not stated)	inactive	inactive		
O=C(O)c1ccc(CN2CCC(CN[C@@H]3C[C@H]3c3ccccc3)CC2)cc1	inactive	inactive		
C=C1C(=O)O[C@@H]2C[C@H](C)[C@@]3(O)C=C(C(C)=O)[C@]4(CC3C[C@H]12)C(=O)O[C@H]1C[C@@H](C)C(CCC(C)=O)=CC[C@H]14 (some centres not stated)	inactive	inactive		
CC1(C)C=CN2C(=O)C3=CCCN3C(=O)[C@@H]2C[C@@]12Nc1ccccc1C2=O	inactive	inactive		
COC(=O)C12C(=O)C(C)=C(O)C1(C)C(C)=CC1C3(CO)CCC(O)C(C)(C)C3CCC12C (configuration not stated)	inactive	inactive		
CC[C@@H](O)C[C@@H]1C(C)=C[C@@H]2CCCC[C@@H]2[C@@]1(C)C(=O)O	inactive	inactive		
C[C@@H]1O[C@@H](O[C@H]2[C@H](O[C@H]3CC[C@@]4(C)C(CC[C@]5(C)C4CC=C4[C@@H]6CC(C)(C)CC[C@]6(C(=O)O[C@@H]6OC[C@H](O)[C@H](O)[C@H]6O[C@@H]6O[C@@H](C)[C@H](O[C@@H]7O[C@H](CO)[C@@H](O)[C@H](O)[C@H]7O)[C@H](O)[C@H]6O)[C@H](O)C[C@]45C)C3(C)C)O[C@H](CO)[C@@H](O[C@@H]3OC[C@@H](O)[C@H](O)[C@H]3O)[C@@H]2O)[C@H](O)[C@H](O)[C@H]1O (some centres not stated)			-6.95% [at 19.1 µM]	-3.53% [at 10.7 µM]
COC1=CC(=O)CC(C)C12Oc1cc(OC)cc(O)c1C2=O (configuration not stated)	inactive	inactive		
Cn1nnc(-c2ccc(-c3ccc(N4C[C@H](COP(=O)(O)O)OC4=O)cc3F)cn2)n1	inactive	inactive		
O=C(OC[C@H]1O[C@H](O[C@]2(CO)O[C@H](CO)[C@@H](O)[C@@H]2O)[C@H](O)[C@@H](O)[C@@H]1O)c1ccccc1	inactive	inactive		
Cc1c2cc(c(C(=O)O)c1C)OC1OC(C(O)C(O)C1O)C(O)C(O)C1OC(O2)C(O)C(O)C1O (configuration not stated)	inactive	inactive		
CCN1CCN(Cc2ccc(NC(=O)c3ccc(C)c(/C=C/c4cnc5[nH]ccc5c4OC)c3)cc2C(F)(F)F)CC1	inactive	inactive		
COC(=O)CCSCc1ccc(-c2onc(C)c2NC(=O)OC(C)c2ccccc2Cl)cc1 (configuration not stated)	inactive	inactive		
C/C=C(/COC(=O)/C(C)=C/C)C(=O)OC(CC)c1ccc(OC)c(OC)c1 (configuration not stated)	inactive	inactive		

SMILES	Potency [1]	Potency [2]	activity change, negative = inhibition [1]	activity change, negative = inhibition [2]
CCNCc1nc2c(N)nc3ccccc3c2n1CC(C)(C)O	inactive	inactive		
CC(=O)N[C@@H](Cc1c[nH]c2ccccc12)C(=O)N[C@@H](CCC(=O)O)C(=O)N[C@@H](Cc1cnc[nH]1)C(=O)N[C@@H](CC(=O)O)C(=O)Nc1ccc2c(C(F)(F)F)cc(=O)oc2c1 (Ac-WEHD-{AFC})	inactive	inactive		
Nc1ccc(/C=C/C(=O)NCc2cc3cc(-c4ccc(C(=O)N5CCC(F)(F)CC5)cc4)cc(-c4ccc(F)cc4)c3o2)cn1	inactive	inactive		
CC(C)c1cc(C(=O)N2CC[C@@H](NC(=O)C3CC3)C2)n[nH]1	inactive	inactive		
O=C(O)c1cc2cccc([N+](=O)[O-])c2[nH]1	inactive	inactive		
CN(C)C/C=C/C(=O)Nc1cc2c(Nc3ccc(F)c(Cl)c3)ncnc2cc1OC1CCOC1 (configuration not stated)	inactive	inactive		
NC(=O)c1csc(C2OC(CO)C(O)C2O)n1 (configuration not stated)	inactive	inactive		
C[C@@H]1O[C@@H](O[C@H]2[C@@H](OC(=O)[C@]34CCC(C)(C)CC3C3=CCC5[C@@]6(C)C[C@H](O)[C@H](O[C@@H]7O[C@H](C(=O)O)[C@@H](O)[C@H](O)[C@H]7O)[C@@](C)(C(=O)O)C6CC[C@@]5(C)[C@]3(C)CC4)OC[C@H](O)[C@@H]2O)[C@H](O)[C@H](O)[C@H]1O[C@@H]1OC[C@@H](O)[C@H](O)[C@H]1O (some centres not stated)	inactive	inactive		
Cc1ccc(S(=O)(=O)n2ccc(-c3c(-c4ccc(Cl)cc4)noc3C)n2)cc1	inactive	inactive		
CC(=O)O[C@H]1[C@H](O[C@H]2[C@@H]3C=CO[C@@H](O[C@@H]4O[C@H](CO)[C@@H](O)[C@H](O)[C@H]4O)[C@@H]3[C@@]3(CO)O[C@@H]23)O[C@@H](C)[C@H](OC(=O)/C=C/c2ccccc2)[C@H]1OC(=O)/C=C/c1ccccc1	inactive	inactive		
C[C@@H]1CN(Cc2ncccn2)C[C@H]1c1nc2c(cnn2C2CCOCC2)c(=O)[nH]1	inactive	inactive		
COC(=O)C12CCC(C)C(C)C1C1=CCC3C4(C)CCC(OC(C)=O)C(C)(C)C4CCC3(C)C1(C)CC2 (configuration not stated)	inactive	inactive		
COC1CC(O[C@H]2CC[C@@]3(C)C(=CC[C@]4(O)C3[C@H](OC(C)=O)[C@@H](OC(=O)c3ccccc3)[C@]3(C)[C@@H](C(C)=O)CC[C@@]34O)C2)OC(C)C1OC1CC(OC)C(OC2CC(OC)C(OC3OC(C)C(OC4OC(CO)C(O)C(O)C4O)C(OC)C3O)C(C)O2)C(C)O1 (some centres not stated)			25.7% [at 19.1 µM]	-1.64% [at 10.7 µM]
CC1=CC(=O)CC(C)(C)C1/C=C/C(C)O[C@@H]1O[C@H](CO)[C@@H](O)[C@H](O)[C@H]1O[C@@H]1OC[C@](O)(CO)[C@H]1O (some centres not stated)	inactive	inactive		
COc1cc2ncnc(Nc3ccc(F)c(Cl)c3)c2cc1NC(=O)/C=C/CN1CCCCC1	inactive	inactive		
COc1cccc(Nc2ncnn3ccc(CN4CC[C@@H](N)[C@H](O)C4)c23)c1	inactive	inactive		
COC1/C=C/C(C)(O)C(SCC(N)C(=O)O)CC(=O)OC(C)C(C)CC/C=C/1C (configuration not stated)	inactive	inactive		
CC(=O)OC1C(OC(=O)c2ccccc2)C2C(C)(C)CC(=O)CC2(C)C23CCC(C)(C2)C(O)CC13 (configuration not stated)	inactive	inactive		
CCNC(=O)Nc1ncc(-c2cc(-c3c(C)cc(OC)cc3C)nc(-c3cnccn3)n2)s1	inactive	inactive		

SMILES	Potency [1]	Potency [2]	activity change, negative = inhibition [1]	activity change, negative = inhibition [2]
Cc1ccc(S(=O)(=O)Cc2nc(-c3ccc(C(=O)NCc4cccnc4)cc3)oc2C)cc1	inactive	inactive		
Cc1c(NC(=O)c2cc(C(N)=O)nc3cc(F)ccc23)c(C(F)(F)F)nn1Cc1ccc(C#N)cc1	inactive	inactive		
CC1(C)C2CC=C(COC3OC(COC4OCC(O)(CO)C4O)C(O)C(O)C3O)C1C2 (configuration not stated)	inactive	inactive		
C=C(C(=O)OC)C1C(O)CC2(C)C(O)CCC(=O)C2C1O (configuration not stated)	inactive	inactive		
N#Cc1c(Oc2ccc(F)c(NC(=O)Cc3cccc(C(F)(F)F)c3)c2)ccc2nc(NC(=O)C3CC3)sc12	inactive	inactive		
CC(C)(O)/C=C/C1=CC(=O)[C@@](C)(O)C[C@H]1O	inactive	inactive		
OC[C@H]1O[C@@H](OCCc2ccccc2)[C@H](O[C@@H]2OC[C@](O)(CO)[C@H]2O)[C@@H](O)[C@@H]1O	inactive	inactive		
O=C1CCC=CC1(O)C(=O)OCc1ccccc1O[C@@H]1O[C@H](CO)[C@@H](O)[C@H](O)[C@H]1O (some centres not stated)	inactive	inactive		
CCNC(=O)C1OC(n2cnc3c(N)nc(NCCc4ccc(CCC(=O)O)cc4)nc32)C(O)C1O (configuration not stated)	inactive	inactive		
CSc1ccc(C(=O)N[C@@H]2CCCC[C@@H]2NC(=O)CNC(=O)c2cc(C(F)(F)F)ccc2NC(=O)NC(C)C)cc1	inactive	inactive		
O=C(CCCCN1CCOCC1)Nc1ccc(-c2cccnc2)cc1	inactive	inactive		
C=C(C(=O)O)C1CC(O)C2(C)CCCC(=C)C2C1 (configuration not stated)	inactive	inactive		
CCCC(=O)C1CCN(c2ncnc3c2CN(C(=O)c2ccc(-c4ccccc4)cc2)CC3)CC1	inactive	inactive		
COc1ccc2nc(S(=O)(=O)Cc3ncc(C)c(OC)c3C)[nH]c2c1	inactive	inactive		
CCCCNc1ncc2c(-c3ccc(F)cc3)nn(CC3CCC(N)CC3)c2n1 (configuration not stated)	inactive	inactive		
C=C1C(O)C[C@@H]2C(C(=O)O)=CO[C@@H](O[C@@H]3O[C@H](CO)[C@@H](O)[C@H](O)[C@H]3OC(=O)c3ccc(O)cc3)[C@H]12 (some centres not stated)	inactive	inactive		
CC(NC(=O)CCc1nc2ccccc2c(=O)[nH]1)c1ccccc1 (configuration not stated)	inactive	inactive		
CC(=O)OC1CC2(C)C3=CCC4(C)C5C(O)C(O)C(C(C)C)C5(C)CCC4(C)C3CCC2C(C)(C)C1OC1OC(CO)C(O)C(O)C1O (configuration not stated)	inactive	inactive		

Source: PubChem BioAssay (NCATS)
